# The supplement of paper PMC6555819
# Columns and labels:
# Assay in all cases: PBM binding z-score (relative to random genomic background probes); higher = stronger binding; sequences stand for … in GC…GCGATTGACAGCGTAGAATGAAGG
# [1] = system: FXR:RXRa (NR concentration 270 nM, RXRa partner concentration 90 nM)
# Procedure, shortened: (§1)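 Scanned fluorescence from custom Agilent 4×180K protein-binding microarrays was regression-normalized. Binding z-scores use random background probes as reference. Ligand-free nuclear receptor dimers were incubated on the arrays for 1 h and detected with antibodies against each partner (one per run).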
# [2] = system: LXRa:RXRa (NR concentration 270 nM, RXRa partner concentration 90 nM)
# Procedure, shortened: as §1
# [3] = system: LXRa homodimer (NR concentration 270 nM)
# Procedure, shortened: as §1
# [4] = system: LXRb:RXRa (NR concentration 270 nM, RXRa partner concentration 90 nM)
# Procedure, shortened: as §1
# [5] = system: LXRb homodimer (NR concentration 270 nM)
# Procedure, shortened: as §1
# [6] = system: PPARa:RXRa (NR concentration 270 nM, RXRa partner concentration 90 nM)
# Procedure, shortened: as §1
# [7] = system: PPARg:RXRa (NR concentration 180 nM, RXRa partner concentration 90 nM)
# Procedure, shortened: as §1
# [8] = system: PPARg:RXRa 270nM:90nM, anti-RXR (NR concentration 270 nM, RXRa partner concentration 90 nM)
# Procedure, shortened: as §1
# [9] = system: PPARg:RXRa 30nM:10nM, anti-RXR (NR concentration 30 nM, RXRa partner concentration 10 nM)
# Procedure, shortened: as §1
# [10] = system: PPARg:RXRa 90nM:30nM, anti-RXR (NR concentration 90 nM, RXRa partner concentration 30 nM)
# Procedure, shortened: as §1
Sequence,PBM binding z-score [1],PBM binding z-score [2],PBM binding z-score [3],PBM binding z-score [4],PBM binding z-score [5],PBM binding z-score [6],PBM binding z-score [7],PBM binding z-score [8],PBM binding z-score [9],PBM binding z-score [10]
CCTTACGGGTCACTGACAGGTTATAGAATTTGGA,5.11,4.02,0.265,3.45,0.0176,4.89,4.24,4.49,1.75,3.35
TAGCCTAGGTCAGATCGGGCCAATATACGCTATA,1.51,1.46,0.0992,1.22,0.0531,1.79,0.875,0.613,-0.00847,0.383
AGAATGAGGTTATTAAGTTCAGGGAATTGCGGTC,2.41,3.29,2.12,1.95,0.228,3.11,1.55,2.1,0.695,1.08
TCTCGTAGATCAACAGGAGGTTAAGAAAGATCGA,0.345,1.09,-0.171,1,-0.667,1.13,-0.29,1.7,2.94,2.36
ATCTCTAGGTAAAAGTTCCGTGAATCCCGAGGAT,0.485,0.395,-0.0221,-0.0121,0.845,1.5,2.36,4.22,2.6,3.7
TCTGCTAGGTCAGTTGGTCAGCTTACGAGCTGCC,0.94,0.456,-0.755,0.14,0.216,1.29,0.177,1.69,0.977,1.39
GCTACTGGGGCATCAGCAGGTTACCATAACTTAA,-0.035,-0.127,-0.19,0.88,-0.858,1.74,2.37,2.01,0.134,1.34
TCTTGTAGATCAGCAAGTTAAGAAAGCTGGCCAA,-0.13,-0.113,-0.739,-0.0484,-0.743,0.316,-0.599,1.24,2.5,1.78
CGTCCAAAGTCAGCAGGTCAGTGAAAGCGACGTG,0.237,0.521,0.0163,0.578,-0.765,1.24,-0.0107,0.0351,-0.634,-0.432
ACTAGTTGGCCAGCTGAGGTCACACACAATTCGG,2.99,2.85,1.49,3.25,-0.00517,3.54,1.55,1.67,0.296,1.05
CAAACTATGTCACAGAGGTCAAAGTCCGTGCGTA,5.6,5.73,5.85,5.11,2.14,5.51,6.2,6.01,3.36,5.69
CCTAGCTGGTCAGGAGGTCACACACCGGATATGA,3.53,3.73,1.44,3.21,0.171,4.14,2.84,3.59,1.08,2.74
GCTGCTACGTCAGGTTGGTCAGCTAACGGGTACG,-0.416,-0.646,-0.592,-0.968,-0.619,-0.713,-0.0701,-0.954,-0.756,-0.888
AGTCAAAGTTCAGGACGAGGTAAGGTAAAGCACG,4.31,3.87,1.46,1.95,0.293,3.46,4.39,5.12,2.13,4.27
ATATGTAGGTTAGCTGGGGTCATTCATACTAGGC,4.61,5.73,3.67,5.14,1.97,5.1,5.98,5.23,3.12,4.83
TGAATGAGGTTATAAGTTCAGGGAACGTTGCAAA,2.81,2.69,0.29,1.88,-0.136,3.66,2.09,3.38,1.55,2.71
CCTACTGGGTCAAGGTCATTGATCAGTCAAAGCA,6.14,5.13,2.13,4.83,0.0227,6.04,8.59,7.05,5.09,6.81
CAAACTAGGTCAACGGTCAAAGTCGAGCCAACCA,5.58,4.31,2.25,3.09,0.978,6.16,11,9.5,8.86,11
ATCTCTAGGTAAAGATAGTACAGTGAATGCAAAT,0.368,1.08,0.357,0.211,0.424,0.263,1.13,0.762,0.819,0.761
CCTACTAGGTCAATGGTCAGCTAAAGCAGCTCGC,3.38,2.41,0.529,1.87,0.47,4.62,8.83,7.23,6.92,7.71
GATACAGGGTCAAGGCCAGAGAACGCGTATTGAT,6.78,4.32,0.0774,3.59,-0.239,5.57,5.91,5.64,2.25,4.54
ATGTGTAGGTTATCGGGTCATTCAGTTTGCGCAT,3.54,3.13,1.9,3.3,1.26,4.08,4.09,4.29,1.54,3.43
CCTACTGGGCCATTCAGAAGTCATTGATCATATG,-0.391,-0.415,-0.186,-0.497,-0.171,0.968,0.302,0.341,-0.166,-0.00895
CCTTACGCGTCACTGACAGGTTATAGCATTTGGA,0.188,0.449,0.568,0.697,0.644,0.558,0.31,0.128,0.0399,0.241
TCTTGTAGATCAACAGGAGGCTAAGAAAGATCGA,-0.113,-0.312,-0.481,-0.391,-0.588,-0.00556,-0.179,1.14,2.28,1.35

Sequence,PBM binding z-score [1],PBM binding z-score [2],PBM binding z-score [3],PBM binding z-score [4],PBM binding z-score [5],PBM binding z-score [6],PBM binding z-score [7],PBM binding z-score [8],PBM binding z-score [9],PBM binding z-score [10]
CCGACTGGGGCAGAAAGGTTACTATACCATCCGG,-0.369,-0.0108,-0.29,0.722,-1.04,1.5,1.63,2.14,0.485,1.52
TTAATGAGGTTATAAGATCAGGGAACGTTGCAAA,1.87,1.75,0.416,1.58,0.291,3.04,1.96,2.7,1.97,2.32
TCTCGGAGGACACGAGGGTCAGAGCTTTCCAGAG,0.856,0.365,-0.438,0.47,-1.32,1.46,0.145,1.07,1.75,1.17
GCGACTGGGGCACCAGCAGGTTACCATAACTTAA,-0.545,-0.382,-0.495,0.0821,-1.41,1.05,1.55,1.44,-0.582,0.564
TCTTGTAGATCAATCGAGGTTAAGAAAGTGCGCT,1.32,3.01,0.075,1.49,0.176,1.73,-0.311,1.51,2.7,2.4
ATCTCAAGGTAACAAGTTCAGTGAAAGAGAGGAC,1.2,1.29,0.665,0.971,0.9,1.4,0.619,1.08,0.731,1.03
CAGCCTAGGTCAGGGACAGTATAGGAGGAACGTT,1.72,1.1,-0.189,0.879,-0.664,2.34,1.26,1.07,0.251,0.563
TCGGGTAGGTTAGGGGCATTCAGAATGGCGTCGA,1.49,1.32,0.575,2.21,1.8,1.85,0.499,1.7,1.98,1.74
TCTCAGAGGACACGAAAGGTCAGAGCTCGACATC,3.13,4.15,3.56,3.12,0.409,3.52,1.66,3.01,3.08,2.85
CCGACTGGGGCAAATGTTACCATACTCAGTACGA,0.0667,-0.122,0.0319,0.411,-0.698,2.25,4.31,5.16,3.62,5.18
CCTACTGGGCCAAAAAGGTCATGGATGCCGATAA,3.67,4.35,2.1,4.13,-0.189,5.2,4.16,4.82,1.68,3.88
AGAACGAGGCCACGCTGAGTTGATAGCAGAGTAG,0.0545,-0.515,-0.521,-0.809,-0.992,0.356,0.903,0.196,-0.0987,0.189
CGTCAAAGTTCAACTAAGGTAACGTCAAGCACGC,7.22,6.46,4.23,4.17,2.06,5.14,5.08,5.67,2.61,4.36
ATCTATAGGTAAAAGTTCAGTGAATCCCGAGGAT,0.696,1.58,1.09,1.06,0.602,3.99,6.8,6.94,5.53,7.36
CCGAGTAGCTTATGGGGCATTCAGGCAACGGTGA,-0.494,-0.536,-0.883,-0.715,-1.2,-0.234,-0.0289,-0.512,-0.765,-0.818
TCTGCTAGGTCAAAGATGGTCAGCTAATCTGCTA,3.55,3.06,0.0702,2.07,0.0441,3.73,3.32,4.37,2.61,3.76
AGAATGAGGTTACCAAAGAACAGGGAAACGCTTG,1.88,5.18,-0.214,2.35,-0.334,3.32,2.51,2.41,1.03,1.71
GCATATAGGTAGTACAAGGTGAAAGTCCGATTGT,1.03,0.23,-0.159,0.269,-0.562,1.16,0.674,0.733,0.197,0.775
ACTAGCAGGCCAAGGGTCGCTCAAGATTAGTCCG,-0.247,0.0805,-0.567,0.0881,-0.965,2.36,4.99,6.2,3.7,5.95
ATCTCAAGGTAAAGTTCAGTGAAAGATCGATAGA,1.67,2.17,1.5,1.42,0.854,2.22,1.97,3.4,1.67,2.73
CCTCGGACGACAGAAGGTCAGAGCTGTCCGCTTT,1.1,1.53,0.0414,1.18,-0.358,1.83,-0.153,-0.0801,-1.06,-0.472
CTCGAAAGGTCGTGCTCAGGTCAGTATACCAAAC,5.86,5.15,1.44,4.15,0.558,5.2,3.19,4.09,1.06,2.7
ACAAGTTGGTCAGCTGAGGTCACACACAATTCGG,3.12,3.24,2.34,3.77,0.506,3.78,2.28,2.38,0.435,1.74
GCTCGGAGGACAAGGTCCGAGCTTTGTCCGTAGA,-0.694,-0.575,-1.02,-1.07,-1.61,-0.595,-1.19,-0.67,-1.34,-1.09
